# Bioassay records (PubChem BioAssay)
# Shiga toxin inh – A qHTS for Small Molecule Inhibitors of Shiga Toxin | Vero cells, Shiga toxin protein synthesis inhibition reporter | 290,000 tested, 9.2% active | AID 2315, 2010 | inhibition, % at 38.7 µM; in the data active means inhibition mostly above about 28%, no sharp cut-off; inactive means mostly below about 43%; further: 0% is about no effect
# Marburg entry inh – qHTS for inhibitors of binding or entry into cells for Marburg Virus; Marburg virus pseudotyped entry inhibition, cell reporter; Potency, µM (highest dose often 37.8 µM), inactives show top-dose activity change, negative = inhibition, usual class: inhibitors; 300,000 tested, 1.8% active; AID 540276, 2011; calls by dose curve; tested in HEK293 cells; further: potency means the concentration at half of the fitted maximal effect; on the % scale 0 is the no-effect control and ±100 the full control effect
# Pf growth 96h – Primary qHTS for delayed death inhibitors of the malarial parasite plastid, 96 hour incubation; AID 504834, 2011; Potency, µM (top dose mostly 28.7 µM), without a hit: at the top dose activity change, negative = inhibition, actives largely listed as inhibitors; 320,000 tested, 6.9% active; P. falciparum luciferase reporter growth, 96 h; further: potency means the concentration at half of the fitted maximal effect; on the % scale 0 is the no-effect control and ±100 the full control effect
#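 Plates of compound plus infected erythrocytes (2% hematocrit, 0.05% parasitemia final) incubate 96 hours, 37 C, 5% CO2. Detection reagent added; reduced luminescence from the parasites' luciferase reporter flags inhibition.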
# LASV entry inh – qHTS for Inhibitors of binding or entry into cells for Lassa Virus. Lassa virus pseudotype entry inhibition, cell reporter. Potency, µM (doses to about 37.9 µM), for the others: at the highest dose activity change, negative = inhibition, hits mostly inhibitors. AID 540256, 2011. 300,000 tested, 1.2% active; calls by dose curve; tested in HEK293 cells; further: potency means the concentration at half of the fitted maximal effect; on the % scale 0 is the no-effect control and ±100 the full control effect; nearly all actives have a fitted effect of over 50% in size
# Cycloheximide cs – Cycloheximide Counterscreen for Small Molecule Inhibitors of Shiga Toxin; AID 2314, 2010; 300,000 tested, 12% active; cell reporter, cycloheximide protein synthesis inhibition counterscreen; max response, %; in the data active means max response mostly above about 13%, no sharp cut-off; inactive means mostly below about 14%; further: read at 38.3 µM for the half of the compounds with a filed dose; 0% is about no effect
# Pf growth 48h – Primary qHTS for delayed death inhibitors of the malarial parasite plastid, 48 hour incubation | Potency, µM (highest dose often 28.7 µM), for the others: at the highest dose activity change, negative = inhibition, actives largely listed as inhibitors | P. falciparum luciferase growth in erythrocytes, 48 h | AID 504832, 2011 | 310,000 tested, 5.9% active; further: potency means the concentration at half of the fitted maximal effect; on the % scale 0 is the no-effect control and ±100 the full control effect
#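 A one-generation exposure of luciferase-tagged malaria parasites in RPMI 1640/Albumax erythrocyte culture, 37 C and 5% CO2. Inhibition is inferred from decreased luminescence after adding detection reagent.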
# Active calls of the source: *; ? = inconclusive; / = not tested or not shown; [ ] = dose if it differs, or a comment. An excerpt weighted towards active compounds, which were near 19% of everything screened. Unless noted, the call rests on the fitted dose curve; in most records, active means well fitted inhibition curve with a large enough effect; inconclusive means small, poorly fitted or top-dose-only effect, or another doubt; inactive means no such curve, though single readings can be large or run the other way.
SMILES,Shiga toxin inh,Marburg entry inh,Pf growth 96h,LASV entry inh,Cycloheximide cs,Pf growth 48h
Cc1cc(C)nc(N2CCCC(C(=O)NC3CCCC3)C2)n1 (stereo unspecified),-23,?,2%,0%,-9,-4%
CCCCCCCc1cc2ccccc2c2c(C(=O)OCC)c(C(=O)OCC)c(C(=O)OCC)n12,/,-5%[14.2 µM],/,/,/,/
COc1ccc(S(=O)(=O)N2CC(=O)Nc3ccccc32)cc1C,-3,/,-1%,/,-1,5%
Cc1ccc(-c2csc(NC(=O)c3ccno3)n2)cc1,21,13%,57%,23%,22*,/
O=C(CCNC(=O)c1ccc(Cl)cc1)NC1CCCCCC1,/,8%,1%,25%,/,36%
COc1cccc2cc(C(=O)NC(C)C3CCCO3)c(=O)oc12 (stereo unspecified),63*,7%,/,?,45*,68%
O=c1cc(CNc2cc(Cl)ccc2Cl)nc2sccn12,28,?,10%,-1%,29*,22%
CCN1C(=O)c2ccc(C(=O)Nc3nccs3)cc2C1=O,31*,3%,-8%,0%,12*,18%
Cc1ccc(CN2CCN(CC(=O)N/N=C/c3ccc(C)o3)CC2)cc1,18,/,30%,/,0,33%
O=C(c1cc(COc2ccc(F)cc2Cl)on1)N1CCCCC1c1cccnc1 (stereo unspecified),38*,/,?,/,25*,?
CC(=O)NC(c1ccccc1)c1c(O)ccc2ccccc12 (stereo unspecified),-5,?,-13%,1%,-5,7%
Cc1ccc(-c2ccc(=O)n(CC(=O)Nc3cccc(C(=O)N4CCN(C)CC4)c3)n2)cc1,-18,?,/,-3%,-5,?
Cc1ccc(NS(=O)(=O)c2ccc(C(=O)N3CCCCCCC3)cc2)cc1,99*,-23%[46.1 µM],2.1µM*,?,41*,?
CC(=O)Nc1ccc2nc(-c3ccccc3)cn2c1,107*,?,234%,?,40*,246%
COc1ccc(C(=O)NC(=S)NNC(=O)c2ccco2)cc1,22,-17%[46.1 µM],1%,-8%[46.1 µM],27*,-40%
CN1CCN(c2cccc3c2C(=O)c2ccccc2C3=O)CC1,47*,-35%,-10%,13%,36*,?
CCCNC(=O)c1ccc(N2CCC3(CC2)CC(c2cccc(Br)c2)=NO3)c(NC(=O)c2ccccc2)c1,/,/,12µM*,/,/,9.3µM*
CCOC(=O)c1cc2c(=Cc3ccc(N(C)C)cc3)c3ccccc3n2[n+]1C,/,?,/,11µM*,/,/
C/C(=N/NC(=O)c1ccc(Br)o1)c1cccc(NC(=O)c2ccc(F)cc2)c1,120*,-2%,?,?,49*,?
Cc1cc(C)cc(OCC(=O)Nc2ccc3c(c2)OCCO3)c1,37,/,-28%,/,19,25%
Cc1ccc(C(=O)Nc2nc(-c3ccc(F)cc3)cs2)o1,92*,-6%[46.1 µM],0%,4%[46.1 µM],42*,-12%
COc1ccc(-c2cc3ccc(O)c(CN4CCCC(C)C4)c3oc2=O)cc1 (stereo unspecified),/,/,/,9%[46.1 µM],/,/
COC(=O)CNC(c1ccccc1)c1cc(C)ccc1NS(=O)(=O)c1ccc(C)cc1 (stereo unspecified),-7,?,13µM*,?,-1,9.3µM*
COc1ccc(C2CC(c3ccc4ccccc4c3)=NN2C(=O)CN2C(=O)CCC2=O)cc1 (stereo unspecified),24,?,?,?,13,9.3µM*
O=C(NCc1ccco1)c1cc2ccccc2c(=O)o1,148*,20%,-1%,?,67*,12%
SMILES,Shiga toxin inh,Marburg entry inh,Pf growth 96h,LASV entry inh,Cycloheximide cs,Pf growth 48h
Cc1cc(-c2ccc(S(=O)(=O)Nc3ccc(Cl)cc3)cc2)on1,/,/,/,-17%[46.1 µM],/,/
Cc1nc2nc(NCc3cccc(Cl)c3)[nH]n2c(=O)c1Cc1ccccc1,/,12%[46.1 µM],/,18%[46.1 µM],/,/
C/C(=N\NC(=O)c1cc2c(s1)CCC(C)C2)c1ccc[nH]1 (stereo unspecified),/,/,191%,/,/,154%
COc1ccccc1C(=O)OCCN1CCOCC1,-14,-7%,17%,0%,-2,/
Clc1ccc(C2=Nc3cc(Cl)ccc3OC2)cc1,60*,/,29%,/,27*,8%
CCC(CC)NC(=O)Nc1ccccc1C(F)(F)F,7,/,20%,/,-3,-5%
Cc1nn(-c2ccccc2)c(N)c1Sc1cccc([N+](=O)[O-])c1,2,-21%,5%,0%,11,?
N#C/C(=N/Nc1ccccc1[N+](=O)[O-])C(N)=S,28,12%[46.1 µM],5%,-14%[46.1 µM],5,16%
COc1ccc(CN=C2NN=C(c3cccc(OC)c3)CS2)cc1,82*,?,-19%,-11%[46.1 µM],42*,135%
CCn1c(C)nc2cc(NC(=O)Nc3cccc(C(C)=O)c3)ccc21,46,/,-5%,/,21*,-8%[0.00184 µM]
O=C(c1cccc(S(=O)(=O)N2CCc3ccccc32)c1)N1CCCC(C(F)(F)F)C1 (stereo unspecified),/,-1%,?,-13%,/,?
Cc1ccn2cc(-c3cccc(NC(=O)CCC(=O)O)c3)nc2c1,5,/,64%,/,0,91%
O=C(Nc1nc2c(s1)CN(Cc1ccccc1)CC2)C1CCC1,74*,14%[46.1 µM],-6%,-10%,31*,37%[5.75 µM]
Cc1ccc(NC(=O)/C=C/c2ccco2)nc1,78*,7.1µM*,-26%,?,34*,158%
CN(Cc1nc(-c2ccc(C(F)(F)F)cc2)no1)C1CCOCC1,-7,1%[46.1 µM],22%,3%[46.1 µM],9,17%
Cc1ccc(NC(=O)CCC(=O)NNC(=O)COc2ccccc2)cc1C,7,-4%,10%,1%,-3,3%
CC(C)(C)NC(=O)N1CCN(c2nc(-c3ccccc3)ns2)CC1,108*,?,24%,?,35*,65%
CN(CC(=O)Nc1ccc(F)cc1)C(=O)c1cc2c(s1)CCCCC2,/,-2%[46.1 µM],17%,-30%,/,-8%
COc1ccc2c(c1)nc(N)n2Cc1ccccc1,1,?,33%,-11%,0,?
COc1ccc(N2CCN(c3nc4ccc(C)cc4n4nnnc34)CC2)cc1,/,/,/,13%[46.1 µM],/,/
Cc1cccc(C)c1NC(=O)c1cnccn1,1,/,?,/,-1,2%
